Source: PubChem BioAssay
Records with an inconclusive call do not appear. Calls of active or inactive are those of the source. Rule as the data show it, unless noted: active = inhibition above about 30%; inactive = the rest.

Columns and labels:
[1] = Her2 expression decrease, cell viability multiplex – SKBR3 breast tumor cells, AlphaScreen, ATP viability, primary screen (AID 461;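 active = Her2 level under about 52% in both replicate screens, with viability over 70% of control, limit read from the data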;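 as to Her2 level: lower value means less Her2 protein in the cells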;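 as to viability: percent of carrier control wells set as 100% viability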); details: SKBR3 Her2 protein level, 18-24 h, measured here: SKBR3 viability, ATP luminescence, at 10 µM
[2] = target: Receptor tyrosine-protein kinase erbB-2 (Homo sapiens) (UniProt P04626); assay: as above; details: 18-24 h, at 10 µM, stronger effect = lower value
Chain of Receptor tyrosine-protein kinase erbB-2 (Homo sapiens) (P04626 whole entry, looked up): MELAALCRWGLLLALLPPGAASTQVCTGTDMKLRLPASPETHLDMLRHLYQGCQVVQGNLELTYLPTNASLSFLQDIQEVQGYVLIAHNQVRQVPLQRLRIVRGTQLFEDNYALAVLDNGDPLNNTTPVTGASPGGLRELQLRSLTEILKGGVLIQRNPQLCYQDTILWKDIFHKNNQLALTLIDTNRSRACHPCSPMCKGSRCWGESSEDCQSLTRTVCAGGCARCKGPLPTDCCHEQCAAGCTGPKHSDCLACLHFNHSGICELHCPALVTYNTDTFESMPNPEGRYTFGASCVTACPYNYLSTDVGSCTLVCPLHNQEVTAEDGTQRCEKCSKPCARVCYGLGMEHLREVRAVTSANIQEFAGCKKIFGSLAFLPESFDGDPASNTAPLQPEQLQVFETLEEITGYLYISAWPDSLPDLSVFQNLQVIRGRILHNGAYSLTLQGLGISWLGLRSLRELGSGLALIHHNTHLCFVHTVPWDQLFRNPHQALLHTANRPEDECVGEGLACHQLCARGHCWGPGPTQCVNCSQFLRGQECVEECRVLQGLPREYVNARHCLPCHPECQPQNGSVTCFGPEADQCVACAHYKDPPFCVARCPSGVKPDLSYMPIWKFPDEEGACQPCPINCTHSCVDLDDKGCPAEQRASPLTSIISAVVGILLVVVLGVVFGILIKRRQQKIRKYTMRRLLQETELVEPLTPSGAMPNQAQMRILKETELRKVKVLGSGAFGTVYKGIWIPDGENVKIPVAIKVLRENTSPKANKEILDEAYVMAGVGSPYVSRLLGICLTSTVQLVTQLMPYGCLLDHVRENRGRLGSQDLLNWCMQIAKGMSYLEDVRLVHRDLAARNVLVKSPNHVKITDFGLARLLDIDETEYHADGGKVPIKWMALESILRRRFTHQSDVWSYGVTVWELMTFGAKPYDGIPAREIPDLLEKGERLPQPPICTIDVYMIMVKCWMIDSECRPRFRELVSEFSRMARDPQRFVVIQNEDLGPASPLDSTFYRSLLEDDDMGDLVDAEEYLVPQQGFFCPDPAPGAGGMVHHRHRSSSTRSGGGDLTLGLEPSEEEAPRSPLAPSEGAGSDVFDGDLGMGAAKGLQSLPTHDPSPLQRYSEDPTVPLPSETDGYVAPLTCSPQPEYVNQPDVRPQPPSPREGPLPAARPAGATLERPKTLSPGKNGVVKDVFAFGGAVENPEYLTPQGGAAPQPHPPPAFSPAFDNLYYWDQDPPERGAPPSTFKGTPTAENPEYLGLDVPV

[3] = reduced viability of SK-BR-3 breast cancer cells – cell-based, 24 h, human, pilot screen (AID 572;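 active = viability at or below 10% of carrier control in both of two separate runs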;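 also: compound exposure lasted between 18 and 24 h rather than exactly 24 h; 100% = carrier-treated control wells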); details: SK-BR-3 viability, CellTiter-Glo luminescence, at 10 µM, stronger effect = lower value
[4] = HUVEC growth inhibition – cell-based, human, primary screen (AID 575;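 active = viability at or below 30% in both replicate assays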;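 also: 100% = median of untreated cell wells with 0.1% DMSO on each plate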); details: HUVEC proliferation, CellTiter-Glo luminescence, 72 h; at 10 µM; stronger effect = lower value
[5] = H69AR cell proliferation blockers – human, duplicate replicates, primary screen (AID 580;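 active = viability at or under a set limit in both replicates, limit being median viability minus 3 SD, cut at about 48% in these data, passing the limit was not always enough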;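 also: 100% = mean luminescence of untreated wells and 0% = no signal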); details: H69AR lung tumor cells viability, ATP luminescence, 72 h; at 10 µM; stronger effect = lower value
[6] = MRP1 drug-resistance reversers in H69AR cells – cell-based, doxorubicin co-treatment, pilot screen (AID 601;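 active = viability loss from added drug above about 55%, and viability with drug at most 40%, in both replicates, limit read from the data, passing the limit was not always enough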); details: CellTiter-Glo, 72 h, at 10 µM; for differential viability (reversal): stronger effect = higher value
[7] = yeast transport mutant growth inhibition pilot in 384-well plates, post-Golgi transport modulator project (AID 636; in the data active = inhibition above about 31%); details: absorbance 615 nm, about 18 h, stronger effect = higher value
[8] = growth suppression of yeast trafficking mutant, preliminary HTS, modulators of trafficking downstream of Golgi apparatus project, 1536-format plate, OD 615 nm (AID 637); details: yeast transport mutant growth, absorbance 615 nm, 18 h; stronger effect = higher value
[9] = S. cerevisiae growth inhibition in permissive medium (OD615), pilot counter-assay for S. cerevisiae lifespan shortening project, permissive growth control (AID 705;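 active = growth inhibition above 25% in both replicates, a cutoff set 3 SD above the mean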); details: OD615, 24 h, at 10 µM, stronger effect = higher value
[10] = S. cerevisiae growth inhibition in restrictive medium, OD615, pilot screen, restrictive growth control, yeast lifespan reduction project (AID 706;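 active = growth inhibition above a set limit, 3 SD over mean compound inhibition, in both replicates, cut at about 43% in these data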;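 also: modified DeaD lifespan yeast strain shifted to restrictive glucose medium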); details: OD615, 48 h, at 10 µM, stronger effect = higher value
[11] = doxorubicin toxicity protection in MRP-1 cells – H69AR cells, CellTiter-Glo, duplicate, MRP-1 activator project, pilot screen (AID 807;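 active = viability increase at or above a cutoff of the median across tested compounds plus 3 SD, cut at about 8.5% in these data, passing the limit was not always enough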;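 also: compound pretreatment 18-22 h then 72 h combined with doxorubicin; 0% = doxorubicin alone and 100% = vehicle without doxorubicin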); details: H69AR viability with doxorubicin, CellTiter-Glo luminescence; at 10 µM; stronger effect = higher value
[12] = viability of HCT116 without oncogenic beta-catenin – human colon tumor cells, pilot screen (AID 823;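 active = cell viability at or below a set limit in both duplicate runs, the limit being the all-compound median minus 4 SD, cut at about 23% in these data, passing the limit was not always enough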;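 also: 0% = wells killed by 20 µM Hyamine and 100% = untreated DMSO cell wells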); details: HCT116 beta-catenin knockout viability, CellTiter-Glo, 60 h; at 10 µM; stronger effect = lower value
[13] = RAM pathway blockade in budding yeast – dse1pr::URA3 reporter, 5-FOA selection, pilot screen (AID 869;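 active = inhibition over a set limit, the all-compound mean plus 3 SD, in both replicate runs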;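 also: 0% = DMSO wells with no growth and 100% = 10 µM 1-NA-PP1 with full growth; RAM network block rescues cells from 5-FOA so hits raise OD615 growth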); details: S. cerevisiae dse1pr::URA3 5-FOA growth, OD615, 2 d; at 10 µM; stronger effect = higher value; strain carries analog-sensitive mutant Cbk1 kinase
[14] = RAM signaling pathway blockade in yeast – S. cerevisiae, Pdr1DBD-CYC8 efflux-inhibited sensitized strain, primary screen (AID 1298;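 active = RAM network inhibition above 8.4% in each of two replicates, 3 SD over the compound average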;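 also: 0% = DMSO untreated cells without growth and 100% = 10 µM 1-NA-PP1 full growth; higher means more yeast growth rescued from 5-FOA killing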); details: S. cerevisiae cbk1-as DSE1-URA3 strain, 5-FOA growth OD615, 2 d; at 50 µM; stronger effect = higher value
[15] = viability of PTEN-null HCT116 cells – cell-based, HCT116 clonal line, CellTiter-Glo, pilot screen (AID 824;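 active = viability at or below 27.92% in each of two runs, the all-compound median minus 4 SD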;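 also: 0% = 20 µM Hyamine control and 100% = vehicle cell control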); details: HCT116 PTEN-deleted viability, 60 h, at 10 µM, stronger effect = lower value
[16] = H69AR cells + 2 uM doxorubicin, measured here: viability with 2 uM doxorubicin, stronger effect = lower value
[17] = H69AR cells, compound alone cytotoxicity

Row | SMILES | viability [1] [%] | Her2 level [2] | viability [3] | viability [4] | viability [5] | differential viability (reversal) ([6]; H69AR cells + 2 uM doxorubicin) | viability [6, 16] [%] | viability [6, 17] [%] | inhibition [7] | inhibition [8] | growth inhibition [9] | growth inhibition [10] | viability increase [11] | viability [12] | inhibition [13] | RAM network inhibition [14] | viability [15]
1 | CCCc1nnc2n1N=C(c1ccc(-c3cc(Cl)ccc3Cl)o1)CS2 | 108 | 94% (inactive) | 108% (inactive) | 97.1% (inactive) | 89.2% (inactive) | 1.35% (inactive) | 87.8 | 89.2 | -1.82% (inactive) | 0% (inactive) | -18.6% (inactive) | 4.29% (inactive) | -2.95% (inactive) | 97.8% (inactive) | 1.36% (inactive) | 1.93% (inactive) | 
2 | CCOc1ccc(N(CC(=O)Nc2ccc(C)c(C)c2)S(=O)(=O)c2c(C)noc2C)cc1 | 101 | 75% (inactive) | 101% (inactive) | 68.8% (inactive) | 53.8% (inactive) | -14.4% (inactive) | 68.2 | 53.8 | -0.13% (inactive) | 3.67% (inactive) | 0.98% (inactive) | -5.67% (inactive) | -6.26% (inactive) | 27.4% (inactive) | 1.85% (inactive) | 6.75% (inactive) | 
3 | CCOCCCNC(=O)C(c1ccc(C)cc1)N(Cc1ccc2c(c1)OCO2)C(=O)c1cnccn1 (configuration not stated) | 98 | 102% (inactive) | 98% (inactive) | 103% (inactive) | 98.7% (inactive) | -0.27% (inactive) | 98.9 | 98.7 | -5.34% (inactive) | 2.38% (inactive) | -5.46% (inactive) | 3.09% (inactive) | -2.67% (inactive) | 93.8% (inactive) | 1.83% (inactive) | 5.34% (inactive) | 
4 | CNC(=O)C1C2C=CC3(O2)C1C(=O)N(C1CC1)C3C(=O)NCc1ccc(OC)cc1 (configuration not stated) | 99.5 | 84% (inactive) | 99.5% (inactive) | 91.9% (inactive) | 91.5% (inactive) | -0.53% (inactive) | 92 | 91.5 | -8.49% (inactive) | -0.16% (inactive) | -12.6% (inactive) | 1.86% (inactive) | -1.49% (inactive) | 96.3% (inactive) | 0.115% (inactive) | 1.1% (inactive) | 
5 | COc1ccc(S(=O)(=O)Cc2ccc(C(=O)N3CCOCC3)o2)cc1 | 106 | 126% (inactive) | 106% (inactive) | 94.2% (inactive) | 99.5% (inactive) | -1.56% (inactive) | 101 | 99.5 | 0% (inactive) | -0.83% (inactive) | -4.55% (inactive) | -13.3% (inactive) | -0.14% (inactive) | 111% (inactive) | 0.96% (inactive) | 1.62% (inactive) | 99.2% (inactive)
6 | COc1cc2[nH]c(=O)n(CCCCCC(=O)N3CCN(c4ccccn4)CC3)c(=O)c2cc1OC | 104 | 92.5% (inactive) | 104% (inactive) | 100% (inactive) | 89.3% (inactive) | -2.77% (inactive) | 92.1 | 89.3 | -5.95% (inactive) | -4.83% (inactive) | -9.93% (inactive) | -5.11% (inactive) | -4.76% (inactive) | 73.2% (inactive) | 1.7% (inactive) | 3.23% (inactive) | 
7 | CCSc1oc(-c2ccco2)nc1S(=O)(=O)c1ccccc1 | 95 | 93.5% (inactive) | 95% (inactive) | 93.3% (inactive) | 89.3% (inactive) | 2.04% (inactive) | 87.2 | 89.3 | -5.95% (inactive) | -8.33% (inactive) | -16.4% (inactive) | 11.4% (inactive) | -2.68% (inactive) | 92.7% (inactive) | 1.75% (inactive) | 1.2% (inactive) | 
8 | CC(C)C(NC(=O)c1ccc(S(=O)(=O)N2CCOCC2)cc1)c1nc2ccccc2[nH]1 (configuration not stated) | 104 | 94.5% (inactive) | 104% (inactive) | 72.5% (inactive) | 82.2% (inactive) | -2.94% (inactive) | 85.2 | 82.2 | 1.95% (inactive) | -2.95% (inactive) | -13.7% (inactive) | -12.6% (inactive) | -5.63% (inactive) | 100% (inactive) | 2.71% (inactive) | 6.44% (inactive) | 
9 | Cc1cccc(OCC(=O)N2CCN(C(=O)Cc3ccccc3)CC2)c1 | 102 | 94% (inactive) | 102% (inactive) | 107% (inactive) | 97.3% (inactive) | -0.125% (inactive) | 97.5 | 97.3 | -7.33% (inactive) | -0.97% (inactive) | -11.1% (inactive) | -28.1% (inactive) | -2.39% (inactive) | 85.4% (inactive) | 0.285% (inactive) | 0.56% (inactive) | 81.4% (inactive)
10 | Cc1ccc(S(=O)(=O)C(C#N)c2nc3ccccc3nc2N2CCCCC2)cc1 (configuration not stated) | 124 | 99.5% (inactive) | 124% (inactive) | 71.6% (inactive) | 92% (inactive) | -2.64% (inactive) | 94.7 | 92 | -6.13% (inactive) | 3.65% (inactive) | -26.9% (inactive) | 6.8% (inactive) | -3.74% (inactive) | 93.8% (inactive) | 2.7% (inactive) | 5.83% (inactive) | 
